Source: the supplement of paper PMC6411743
± gives the standard deviation of the averaged measurements. About 5,400 targets were measured; listed, in parts, are those with the largest changes and a random draw of the rest.

Compound: Nc1nc2c(ncn2[C@@H]2O[C@H](COP(=O)(O)OP(=O)(O)OP(=O)(O)O)[C@@H](O)[C@H]2O)c(=O)[nH]1 [guanosine triphosphate]
Experiment: NP40-soluble protein abundance relative to vehicle (solubility fold change) (ratio); higher = more soluble protein in presence of GTP
Summary of the method: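 Eight concentrations, 0.1 to 10 mM, were tested on Jurkat crude lysate for 10 min at room temperature and then 3 min at 37 °C, in three independent experiments. The lysate was solubilised with 0.8% NP40 and benzonase, ultracentrifuged, and the supernatant TMT-labelled for LC-MS/MS. Each value is the fold change against the detergent-processed vehicle in its own replicate, from vsn-normalised intensities.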

Sequence of UniProt Q96ME7 (Q96ME7 whole entry, one chain of several): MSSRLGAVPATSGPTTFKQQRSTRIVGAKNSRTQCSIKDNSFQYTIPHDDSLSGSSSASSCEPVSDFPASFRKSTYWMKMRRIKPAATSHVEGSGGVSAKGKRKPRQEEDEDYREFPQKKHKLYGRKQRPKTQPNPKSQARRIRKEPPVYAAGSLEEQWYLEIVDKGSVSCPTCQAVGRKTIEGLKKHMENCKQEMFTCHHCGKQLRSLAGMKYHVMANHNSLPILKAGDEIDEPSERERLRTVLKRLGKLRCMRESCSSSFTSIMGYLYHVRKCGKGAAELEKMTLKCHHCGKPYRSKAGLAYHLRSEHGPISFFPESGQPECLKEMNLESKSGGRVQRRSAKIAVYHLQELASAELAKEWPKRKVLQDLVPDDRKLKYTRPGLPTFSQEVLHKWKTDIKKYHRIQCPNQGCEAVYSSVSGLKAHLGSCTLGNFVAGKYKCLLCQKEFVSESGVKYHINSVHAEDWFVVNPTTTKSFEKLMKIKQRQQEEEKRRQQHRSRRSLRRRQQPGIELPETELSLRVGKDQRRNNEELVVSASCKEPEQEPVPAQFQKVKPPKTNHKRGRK
Sequence of UniProt Q13615 (Q13615 whole entry, one chain of several): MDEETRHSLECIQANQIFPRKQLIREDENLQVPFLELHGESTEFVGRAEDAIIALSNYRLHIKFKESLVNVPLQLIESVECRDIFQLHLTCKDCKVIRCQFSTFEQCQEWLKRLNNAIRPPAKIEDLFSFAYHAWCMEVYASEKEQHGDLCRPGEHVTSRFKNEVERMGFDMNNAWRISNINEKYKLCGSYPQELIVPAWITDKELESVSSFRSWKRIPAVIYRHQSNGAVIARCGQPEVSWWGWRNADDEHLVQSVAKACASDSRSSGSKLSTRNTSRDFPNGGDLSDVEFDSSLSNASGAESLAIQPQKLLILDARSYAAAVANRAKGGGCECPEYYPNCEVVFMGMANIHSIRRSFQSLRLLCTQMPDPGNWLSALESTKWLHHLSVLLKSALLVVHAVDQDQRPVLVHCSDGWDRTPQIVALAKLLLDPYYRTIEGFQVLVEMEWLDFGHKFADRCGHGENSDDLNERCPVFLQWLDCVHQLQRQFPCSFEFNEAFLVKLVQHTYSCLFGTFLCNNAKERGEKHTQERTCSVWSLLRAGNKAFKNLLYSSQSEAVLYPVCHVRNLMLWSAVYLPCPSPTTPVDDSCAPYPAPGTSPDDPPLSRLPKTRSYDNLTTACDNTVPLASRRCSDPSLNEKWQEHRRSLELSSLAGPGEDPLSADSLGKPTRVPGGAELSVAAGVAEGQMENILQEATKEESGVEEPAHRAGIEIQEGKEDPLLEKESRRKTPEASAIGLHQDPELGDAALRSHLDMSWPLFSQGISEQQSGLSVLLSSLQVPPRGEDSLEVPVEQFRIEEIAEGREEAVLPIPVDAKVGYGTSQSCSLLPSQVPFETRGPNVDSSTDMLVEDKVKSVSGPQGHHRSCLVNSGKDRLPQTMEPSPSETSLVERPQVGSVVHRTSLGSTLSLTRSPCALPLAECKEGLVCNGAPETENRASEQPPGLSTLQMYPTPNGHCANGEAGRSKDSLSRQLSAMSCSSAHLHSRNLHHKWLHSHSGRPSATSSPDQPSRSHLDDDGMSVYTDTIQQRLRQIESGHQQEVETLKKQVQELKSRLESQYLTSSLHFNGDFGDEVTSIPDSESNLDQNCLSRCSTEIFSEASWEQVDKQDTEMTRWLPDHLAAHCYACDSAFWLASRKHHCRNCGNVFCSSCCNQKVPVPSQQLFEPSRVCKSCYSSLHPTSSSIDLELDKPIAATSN
Sequence of UniProt Q96KA5 (Q96KA5 whole entry, one chain of several): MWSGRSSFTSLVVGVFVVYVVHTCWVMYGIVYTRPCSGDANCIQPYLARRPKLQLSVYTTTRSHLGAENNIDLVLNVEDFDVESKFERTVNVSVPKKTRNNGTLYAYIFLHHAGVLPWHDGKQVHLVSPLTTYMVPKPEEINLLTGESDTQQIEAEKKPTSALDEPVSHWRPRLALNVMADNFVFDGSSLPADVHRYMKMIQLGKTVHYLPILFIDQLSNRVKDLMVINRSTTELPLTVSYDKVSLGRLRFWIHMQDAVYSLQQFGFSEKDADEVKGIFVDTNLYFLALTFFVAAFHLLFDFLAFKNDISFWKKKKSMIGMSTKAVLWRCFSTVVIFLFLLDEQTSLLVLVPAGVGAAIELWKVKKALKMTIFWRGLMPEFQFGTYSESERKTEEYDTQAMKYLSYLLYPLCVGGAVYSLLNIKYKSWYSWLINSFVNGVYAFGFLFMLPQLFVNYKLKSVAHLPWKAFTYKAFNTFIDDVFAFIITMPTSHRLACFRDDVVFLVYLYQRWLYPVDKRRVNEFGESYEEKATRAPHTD
Sequence of UniProt Q9Y375 (Q9Y375 whole entry, one chain of several): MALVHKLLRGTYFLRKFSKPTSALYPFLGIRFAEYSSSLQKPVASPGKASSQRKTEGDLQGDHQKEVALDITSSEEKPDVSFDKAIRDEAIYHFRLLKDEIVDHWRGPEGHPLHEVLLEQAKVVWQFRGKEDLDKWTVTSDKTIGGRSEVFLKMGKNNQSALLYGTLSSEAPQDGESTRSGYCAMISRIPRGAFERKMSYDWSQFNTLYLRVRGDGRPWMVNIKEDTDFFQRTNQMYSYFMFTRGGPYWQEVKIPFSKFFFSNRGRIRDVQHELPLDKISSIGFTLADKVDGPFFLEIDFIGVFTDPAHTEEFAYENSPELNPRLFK
Sequence of UniProt A6NHR9 (A6NHR9 whole entry): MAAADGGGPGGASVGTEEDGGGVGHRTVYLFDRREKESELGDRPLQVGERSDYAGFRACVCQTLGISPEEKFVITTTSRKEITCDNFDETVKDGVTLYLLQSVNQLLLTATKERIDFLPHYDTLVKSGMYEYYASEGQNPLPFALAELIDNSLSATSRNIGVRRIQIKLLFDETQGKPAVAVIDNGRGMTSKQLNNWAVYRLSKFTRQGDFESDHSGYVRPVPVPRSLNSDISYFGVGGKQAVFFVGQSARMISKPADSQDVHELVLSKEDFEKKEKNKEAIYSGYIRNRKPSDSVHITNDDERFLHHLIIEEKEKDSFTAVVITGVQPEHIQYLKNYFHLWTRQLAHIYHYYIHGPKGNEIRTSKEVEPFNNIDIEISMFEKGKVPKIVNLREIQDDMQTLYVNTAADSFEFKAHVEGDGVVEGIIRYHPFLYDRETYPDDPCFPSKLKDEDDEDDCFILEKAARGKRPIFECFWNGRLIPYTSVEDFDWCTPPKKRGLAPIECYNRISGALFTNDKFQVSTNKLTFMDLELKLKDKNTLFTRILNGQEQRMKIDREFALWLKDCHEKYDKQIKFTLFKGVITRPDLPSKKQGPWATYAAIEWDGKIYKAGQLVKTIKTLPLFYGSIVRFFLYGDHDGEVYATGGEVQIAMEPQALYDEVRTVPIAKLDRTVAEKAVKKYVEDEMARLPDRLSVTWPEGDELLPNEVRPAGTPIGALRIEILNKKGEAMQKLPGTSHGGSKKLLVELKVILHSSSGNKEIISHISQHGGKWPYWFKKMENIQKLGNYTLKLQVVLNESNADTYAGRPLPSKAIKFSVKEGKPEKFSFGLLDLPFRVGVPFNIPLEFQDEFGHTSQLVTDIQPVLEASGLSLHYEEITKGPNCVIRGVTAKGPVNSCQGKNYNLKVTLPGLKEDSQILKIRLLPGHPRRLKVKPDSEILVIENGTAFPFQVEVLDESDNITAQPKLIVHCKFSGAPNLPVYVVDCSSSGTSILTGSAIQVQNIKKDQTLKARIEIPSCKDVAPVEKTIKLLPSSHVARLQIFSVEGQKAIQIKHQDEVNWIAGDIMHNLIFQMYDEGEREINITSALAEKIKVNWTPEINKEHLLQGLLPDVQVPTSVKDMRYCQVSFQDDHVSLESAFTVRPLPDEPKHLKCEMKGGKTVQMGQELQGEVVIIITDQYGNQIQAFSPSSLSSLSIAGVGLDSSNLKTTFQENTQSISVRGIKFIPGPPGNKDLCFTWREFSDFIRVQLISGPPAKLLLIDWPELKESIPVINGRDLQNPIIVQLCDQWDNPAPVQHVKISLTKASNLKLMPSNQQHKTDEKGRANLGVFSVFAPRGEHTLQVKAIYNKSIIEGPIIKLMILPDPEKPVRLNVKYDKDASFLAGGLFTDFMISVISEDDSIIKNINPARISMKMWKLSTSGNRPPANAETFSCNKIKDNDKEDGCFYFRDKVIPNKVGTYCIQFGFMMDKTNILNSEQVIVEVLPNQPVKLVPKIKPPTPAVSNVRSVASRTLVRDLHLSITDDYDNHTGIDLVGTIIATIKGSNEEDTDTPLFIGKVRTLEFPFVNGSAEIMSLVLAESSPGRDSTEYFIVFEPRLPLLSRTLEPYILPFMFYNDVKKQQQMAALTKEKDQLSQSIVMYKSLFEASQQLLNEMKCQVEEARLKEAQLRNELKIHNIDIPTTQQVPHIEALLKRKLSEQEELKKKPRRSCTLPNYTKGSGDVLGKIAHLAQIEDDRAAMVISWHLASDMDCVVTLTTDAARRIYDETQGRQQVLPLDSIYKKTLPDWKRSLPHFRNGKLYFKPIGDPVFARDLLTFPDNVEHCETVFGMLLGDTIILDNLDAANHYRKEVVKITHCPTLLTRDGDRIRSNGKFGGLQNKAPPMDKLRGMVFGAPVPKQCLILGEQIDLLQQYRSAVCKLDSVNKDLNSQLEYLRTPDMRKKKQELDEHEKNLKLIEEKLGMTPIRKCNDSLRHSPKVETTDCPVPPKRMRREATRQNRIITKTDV
Sequence of UniProt Q15004 (Q15004 whole entry, one chain of several): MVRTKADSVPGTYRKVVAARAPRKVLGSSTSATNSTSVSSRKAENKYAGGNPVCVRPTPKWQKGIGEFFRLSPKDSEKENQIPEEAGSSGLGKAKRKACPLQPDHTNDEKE
Sequence of UniProt P04179 (P04179 whole entry, one chain of several): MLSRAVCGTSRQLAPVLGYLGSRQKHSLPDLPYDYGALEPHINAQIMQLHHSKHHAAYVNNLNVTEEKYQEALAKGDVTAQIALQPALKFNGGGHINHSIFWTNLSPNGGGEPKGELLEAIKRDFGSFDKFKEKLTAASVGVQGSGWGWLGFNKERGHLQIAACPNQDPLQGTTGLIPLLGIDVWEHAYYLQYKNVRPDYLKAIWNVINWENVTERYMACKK

Target	NP40-soluble protein abundance (concentration: 0.1mM)	NP40-soluble protein abundance (concentration: 0.5mM)	NP40-soluble protein abundance (concentration: 1mM)	NP40-soluble protein abundance (concentration: 2mM)	NP40-soluble protein abundance (concentration: 4mM)	NP40-soluble protein abundance (concentration: 6mM)	NP40-soluble protein abundance (concentration: 8mM)	NP40-soluble protein abundance (concentration: 10mM)
A0A087X1E4|P53365|P53365-3 (UniProt P53365)	0.956 ± 0.05	0.853 ± 0.057	0.972 ± 0.052	0.963 ± 0.08	0.913 ± 0.088	0.906 ± 0.1	0.861 ± 0.14	0.889 ± 0.068
E9PPH5|Q9BTT0|Q9BTT0-3 (UniProt Q9BTT0)	0.838 ± 0.058	0.874 ± 0.062	0.978 ± 0.05	0.94 ± 0.045	0.937 ± 0.056	0.946 ± 0.037	0.958 ± 0.038	1.08 ± 0.079
A0A0C4DGS0|P56556 (UniProt P56556)	0.947 ± 0.069	0.934 ± 0.051	1.05 ± 0.1	1.08 ± 0.12	1.09 ± 0.17	1.02 ± 0.093	0.939 ± 0.064	1.01 ± 0.1
H0YKX3|Q15004 (UniProt Q15004)	1.03 ± 0.086	1.04 ± 0.062	1.07 ± 0.081	1.04 ± 0.12	0.957 ± 0.13	0.982 ± 0.15	1.19 ± 0.031	1.09 ± 0.039
C9JRJ5|Q9UGP4 (UniProt Q9UGP4)	1.01 ± 0.054	1 ± 0.021	1 ± 0.043	0.955 ± 0.025	0.963 ± 0.031	0.962 ± 0.021	1.01 ± 0.038	0.965 ± 0.034
A0A0A0MSJ9|Q15283|Q15283-2 (UniProt Q15283)	1.05 ± 0.057	1.07 ± 0.065	0.985 ± 0.018	0.998 ± 0.04	1.01 ± 0.054	0.967 ± 0.048	0.94 ± 0.067	0.927 ± 0.13
E9PRF4|Q15047|Q15047-3 (UniProt Q15047)	0.977 ± 0.12	0.93 ± 0.12	0.904 ± 0.055	0.909 ± 0.039	0.873 ± 0.04	0.881 ± 0.035	0.904 ± 0.051	0.862 ± 0.017
F8VQE1|Q9UHB6|Q9UHB6-2|Q9UHB6-4|Q9UHB6-5 (UniProt Q9UHB6)	0.977 ± 0.045	0.955 ± 0.12	1.16 ± 0.11	1.16 ± 0.1	1.35 ± 0.12	1.71 ± 0.067	1.95 ± 0.29	2.21 ± 0.23
B1AMU7|Q9Y3B2 (UniProt Q9Y3B2)	1.02 ± 0.037	1.07 ± 0.04	1.01 ± 0.056	1.1 ± 0.11	1.18 ± 0.11	1.22 ± 0.12	1.17 ± 0.062	1.18 ± 0.068
B1AMW1|P19256|P19256-2|P19256-3 (UniProt P19256)	0.879 ± 0.05	0.937 ± 0.095	0.973 ± 0.11	0.915 ± 0.064	0.979 ± 0.038	1.03 ± 0.088	0.952 ± 0.036	0.958 ± 0.047
F8VXG7|Q99590|Q99590-2 (UniProt Q99590)	1.02 ± 0.064	1.13 ± 0.03	1.22 ± 0.025	1.26 ± 0.058	1.3 ± 0.042	1.31 ± 0.031	1.4 ± 0.1	1.42 ± 0.12
G5E9Z2|Q96KA5|Q96KA5-2 (UniProt Q96KA5)	1.09 ± 0.049	1.07 ± 0.017	1.02 ± 0.042	0.983 ± 0.034	0.989 ± 0.016	0.971 ± 0.039	0.974 ± 0.035	0.96 ± 0.04
F5H136|P17987 (UniProt P17987)	0.988 ± 0.02	1.07 ± 0.086	1.08 ± 0.12	1.11 ± 0.18	1.09 ± 0.2	1.1 ± 0.21	1.06 ± 0.19	1.02 ± 0.2
B4E1Q4|O14730|O14730-2 (UniProt O14730)	0.965 ± 0.1	1.03 ± 0.063	0.949 ± 0.081	0.921 ± 0.073	0.806 ± 0.037	0.77 ± 0.041	0.747 ± 0.08	0.704 ± 0.041
SMCHD1 (UniProt A6NHR9)	1.05 ± 0.04	1.06 ± 0.055	0.999 ± 0.029	1.03 ± 0.07	1.04 ± 0.056	1.04 ± 0.043	1.02 ± 0.051	1.01 ± 0.098
B4DZG1|Q9Y483|Q9Y483-3|Q96G26|Q9Y483-2|Q9Y483-4 (UniProt Q9Y483)	1.11 ± 0.061	1.09 ± 0.032	1.16 ± 0.044	1.26 ± 0.074	1.4 ± 0.068	1.45 ± 0.095	1.64 ± 0.2	1.78 ± 0.18
G3XAN4|Q15629|Q15629-2 (UniProt Q15629)	0.776 ± 0.028	0.785 ± 0.098	0.911 ± 0.14	0.819 ± 0.16	0.8 ± 0.15	0.783 ± 0.23	0.898 ± 0.19	0.905 ± 0.16
G5E953|Q13615|Q13615-2|Q13615-3 (UniProt Q13615)	1.01 ± 0.036	0.987 ± 0.04	0.978 ± 0.063	0.953 ± 0.034	0.976 ± 0.045	0.963 ± 0.065	1 ± 0.042	0.971 ± 0.028
H3BMU3|O60268|O60268-3 (UniProt O60268)	0.928 ± 0.032	0.988 ± 0.17	1.01 ± 0.18	0.95 ± 0.15	0.961 ± 0.14	0.918 ± 0.2	0.919 ± 0.067	0.998 ± 0.096
C9JKQ7|C9JTV6|C9JZG2|P22102 (UniProt P22102)	0.96 ± 0.015	0.985 ± 0.03	0.9188 ± 0.0076	0.909 ± 0.023	0.895 ± 0.026	0.894 ± 0.017	0.863 ± 0.039	0.863 ± 0.022
A0A0C4DFU2|P04179|P04179-4 (UniProt P04179)	0.85 ± 0.056	0.843 ± 0.071	0.851 ± 0.071	0.839 ± 0.043	0.814 ± 0.045	0.823 ± 0.052	0.734 ± 0.073	0.776 ± 0.07
E7EN86|P52747|P52747-2|P52747-3 (UniProt P52747)	1.06 ± 0.038	1.03 ± 0.024	0.988 ± 0.058	0.94 ± 0.013	0.988 ± 0.076	0.939 ± 0.055	1.03 ± 0.013	1.02 ± 0.045
A0A087X256|Q2M389 (UniProt Q2M389)	1.04 ± 0.058	1.01 ± 0.097	0.973 ± 0.048	0.975 ± 0.028	0.957 ± 0.028	0.973 ± 0.044	1.02 ± 0.068	0.889 ± 0.024
G3XAG1|Q96ME7|Q96ME7-3 (UniProt Q96ME7)	1.1 ± 0.013	1.17 ± 0.055	1.27 ± 0.04	1.445 ± 0.014	1.74 ± 0.059	1.88 ± 0.079	2.01 ± 0.13	2.17 ± 0.081
A0A0C4DFX4|Q6ZRS2|Q6ZRS2-2|Q6ZRS2-3 (UniProt Q6ZRS2)	1.12 ± 0.075	1.11 ± 0.013	1.3 ± 0.042	1.44 ± 0.17	1.6 ± 0.21	1.62 ± 0.17	1.86 ± 0.33	1.83 ± 0.29
H0YL22|Q9Y375 (UniProt Q9Y375)	0.979 ± 0.059	1.05 ± 0.082	0.936 ± 0.088	0.969 ± 0.071	0.922 ± 0.036	0.924 ± 0.065	0.921 ± 0.071	0.943 ± 0.059
E9PEN0|Q8WYH8|Q8WYH8-2 (UniProt Q8WYH8)	1.1 ± 0.098	1.07 ± 0.16	1.26 ± 0.41	1.19 ± 0.26	1.33 ± 0.3	1.5 ± 0.35	1.48 ± 0.39	2 ± 0.59
